PubChem BioAssay (Tox21)
Where “and” joins values, the source holds several entries; their conditions need not be identical. Equal entries are not always repeated. Inconclusive results are not listed. Where a call stands in place of a potency, no number is given. Calls of active or inactive are those of the source. Unless noted, the call rests on the fitted dose curve; in most records, active means well fitted curve in the direction sought with a large enough effect in the repeat runs; inconclusive means weak or mixed curves; inactive means no such curve, though single readings can be large; an effect the other way counts as inactive or inconclusive.

Experiments:
[1] = qHTS assay to identify small molecule HDAC inhibitors (AID 1259364); details: HCT-116 HDAC-Glo I/II luminescence, 2 h; series mostly up to 92.4 µM;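 further: wild-type HCT-116 cells with endogenous class I/II HDAC activity; top concentration of the series differs between compounds; nearly all actives have a fitted effect of over 45% in size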
Outline: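 Cells (HCT-116, wild type) are seeded at 1,500 per well, incubated overnight, treated with compound in DMSO for 2 hr, then developed with HDAC-Glo I/II reagent for 30 min at room temperature.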

[2] = qHTS assay to identify small molecule HDAC inhibitors - cell viability counter screen (AID 1259365); details: HCT-116 viability, CellTiter-Glo ATP luminescence, 2 h; series mostly up to 92.4 µM; further: nearly all actives have a fitted effect of over 50% in size
Outline: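 Wild-type HCT-116 cells, 1,500/well, cultured overnight, then compound-treated 2 h at 37 C. Viability measured as ATP luminescence with CellTiter-Glo after 30 min at room temperature.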

[3] = qHTS assay to identify small molecule agonists of the sonic hedgehog signaling (Shh) pathway (AID 1259368; calls by dose curve;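 further: NIH/3T3-derived 3T3Gli1-Luc cells carrying a stable Gli1-driven firefly luciferase reporter; nearly all actives have a fitted effect of over 15% in size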); details: NIH/3T3 Gli1-Luc reporter, luciferase, 24 h; series mostly up to 92.4 µM
Outline: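 Cells of a mouse NIH/3T3 clone stably expressing luciferase under the Gli1 transcriptional response element are exposed to test chemicals for 24 hr at 37 C. Pathway activation is detected as a rise in luminescence.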

[4] = qHTS assay to identify small molecule antagonists of the sonic hedgehog signaling (Shh) pathway (AID 1259369; calls by dose curve; further: potency means the concentration at half of the fitted maximal effect; nearly all actives have a fitted effect of over 45% in size); details: NIH/3T3 Gli1-Luc reporter, Shh antagonist, luminescence 24 h; series mostly up to 92.4 µM
Outline: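 Cells are plated and held 4hr at 37 C, compounds (DMSO) are pinned in, conditioned medium is added to stimulate the pathway, and after 24hr luciferase reagent is added for 30min before luminescence is read.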

[5] = qHTS assay to identify small molecule agonists of the androgen receptor (AR) signaling pathway in the presence of an antagonist - cell viability counter screen (AID 1259379); details: MDA-kb2 viability, CellTiter-Fluor, 16 h; series mostly up to 92.4 µM; further: nearly all actives have a fitted effect of over 25% in size; further: potency means the concentration at half of the fitted maximal effect
Outline: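 Cytotoxicity is assessed by CellTiter-Fluor in MDA-kb2 cells carrying an MMTV-driven luciferase reporter. Cells receive 3.0uM nilutamide plus compounds at 15 concentrations and incubate 16 hr at 37C without CO2 before fluorescence reading.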

[6] = qHTS assay to identify small molecule agonists of the estrogen receptor beta (ER-beta) signaling pathway - cell viability counter screen (AID 1259380); details: ER-beta-bla HEK293T viability, CellTiter-Glo luminescence, 16 h; series mostly up to 92.4 µM; further: nearly all actives have a fitted effect of over 30% in size; further: potency means the concentration at half of the fitted maximal effect
Outline: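 Cytotoxicity is measured in parallel with the reporter screen: after 16 hr compound exposure at 37C and a 2 hr LiveBLAzer step, CellTiter-Glo is added to the same ER-beta-UAS-bla HEK293T wells and luminescence read after 30 min.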

[7] = qHTS assay to identify small molecule antagonists of the estrogen receptor beta (ER-beta) signaling pathway - cell viability counter screen (AID 1259382); details: ER-beta-UAS-bla HEK293T viability, CellTiter-Glo luminescence, 16 h; series mostly up to 92.4 µM; further: nearly all actives have a fitted effect of over 55% in size; further: potency means the concentration at half of the fitted maximal effect
Outline: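 Cytotoxicity counter screen multiplexed with the beta-lactamase antagonist assay: GripTite HEK293T ER-beta-bla cells were treated 16 hr with test chemicals in the presence of 1nM 17-beta-estradiol, and viability was measured by CellTiter-Glo.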

[8] = qHTS assay to identify small molecule agonists or antagonists of the thyroid stimulating hormone receptor (TSHR) signaling pathway - wild type cell line counter screen (AID 1259384; calls by dose curve); details: HEK293 wild type, cAMP HTRF counter-screen, active compounds read high; series mostly up to 92.4 µM
Outline: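 Wild-type Hek293 cells, 800/well, 18 h at 37C, then compound with Ro20-1724 for 30 min RT. cAMP by HTRF (cAMP-d2/anti-cAMP cryptate), 1 h RT, fluorescence read. 15 concentrations, triplicates.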

[9] = biological target: Androgen receptor (Homo sapiens) (UniProt P10275); assay: qHTS assay to identify small molecule antagonists of the androgen receptor (AR) signaling pathway using the MDA cell line in the presence of 0.5 nM R1881 (AID 1259243); details: MDA-kb2 MMTV-luciferase, R1881 0.5 nM, 16 h; series mostly up to 92.4 µM; further: nearly all actives have a fitted effect of over 50% in size; further: potency means the concentration at half of the fitted maximal effect
Androgen receptor (Homo sapiens), sequence (P10275 whole entry, looked up): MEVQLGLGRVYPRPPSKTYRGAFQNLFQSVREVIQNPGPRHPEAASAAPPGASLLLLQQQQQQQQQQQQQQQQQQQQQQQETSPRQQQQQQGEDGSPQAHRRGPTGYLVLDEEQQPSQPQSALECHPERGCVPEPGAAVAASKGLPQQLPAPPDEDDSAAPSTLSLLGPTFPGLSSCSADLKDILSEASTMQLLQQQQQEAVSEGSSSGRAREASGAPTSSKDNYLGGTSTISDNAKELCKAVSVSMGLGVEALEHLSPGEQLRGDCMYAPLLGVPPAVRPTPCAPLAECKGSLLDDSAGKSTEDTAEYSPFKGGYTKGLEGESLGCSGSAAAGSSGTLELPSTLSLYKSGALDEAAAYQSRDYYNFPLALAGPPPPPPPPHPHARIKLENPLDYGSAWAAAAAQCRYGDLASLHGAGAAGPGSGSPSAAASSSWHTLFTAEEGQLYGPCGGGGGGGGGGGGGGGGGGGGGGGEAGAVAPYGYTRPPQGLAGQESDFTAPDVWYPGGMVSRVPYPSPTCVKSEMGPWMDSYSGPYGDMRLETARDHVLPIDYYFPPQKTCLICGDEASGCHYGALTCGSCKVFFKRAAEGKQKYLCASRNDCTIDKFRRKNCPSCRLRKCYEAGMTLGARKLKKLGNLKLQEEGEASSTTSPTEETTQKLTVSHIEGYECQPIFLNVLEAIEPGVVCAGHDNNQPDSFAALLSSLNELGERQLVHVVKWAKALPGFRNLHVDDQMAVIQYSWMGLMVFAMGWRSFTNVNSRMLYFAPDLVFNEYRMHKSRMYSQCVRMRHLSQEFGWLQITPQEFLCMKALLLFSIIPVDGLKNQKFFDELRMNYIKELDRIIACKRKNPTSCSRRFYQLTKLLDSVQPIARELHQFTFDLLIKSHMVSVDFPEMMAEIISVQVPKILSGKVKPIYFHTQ
Outline: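 Stably transfected MDA-kb2 cells express luciferase from an MMTV promoter bearing both AR and GR response elements. Compounds plus 0.5 nM R1881 (final) were incubated 16 hr at 37C without CO2, then luminescence measured.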

[10] = biological target: Estrogen receptor (Homo sapiens) (UniProt P03372); assay: qHTS assay to identify small molecule antagonists of the estrogen receptor alpha (ER-alpha) signaling pathway using the BG1 cell line in the presence of 0.1 nM 17-beta-estradiol (AID 1259244); details: VM7Luc4E2 (BG1) ERE-luciferase, antagonist mode, 0.1 nM E2, 22 h; series mostly up to 92.4 µM; further: nearly all actives have a fitted effect of over 50% in size; further: potency means the concentration at half of the fitted maximal effect
Estrogen receptor (Homo sapiens), sequence (P03372 whole entry, looked up): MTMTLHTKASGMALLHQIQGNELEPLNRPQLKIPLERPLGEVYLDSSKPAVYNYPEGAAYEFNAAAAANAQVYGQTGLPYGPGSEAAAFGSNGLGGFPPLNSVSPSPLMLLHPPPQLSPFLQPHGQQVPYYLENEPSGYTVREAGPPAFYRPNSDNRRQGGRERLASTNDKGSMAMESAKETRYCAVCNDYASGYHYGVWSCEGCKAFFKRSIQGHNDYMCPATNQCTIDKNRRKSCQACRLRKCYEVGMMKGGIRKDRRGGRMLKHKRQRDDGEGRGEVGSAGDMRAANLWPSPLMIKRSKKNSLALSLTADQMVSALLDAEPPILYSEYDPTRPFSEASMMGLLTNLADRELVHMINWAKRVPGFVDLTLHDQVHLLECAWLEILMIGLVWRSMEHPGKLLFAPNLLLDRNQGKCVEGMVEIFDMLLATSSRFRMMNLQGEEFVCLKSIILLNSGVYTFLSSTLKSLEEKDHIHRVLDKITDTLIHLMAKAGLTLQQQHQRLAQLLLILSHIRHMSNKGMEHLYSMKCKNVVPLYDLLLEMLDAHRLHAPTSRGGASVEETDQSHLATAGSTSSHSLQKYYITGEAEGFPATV
Outline: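 Antagonist mode: compounds in DMSO are pinned onto VM7Luc4E2 reporter cells, 0.1 nM final 17beta-estradiol is added, and after 22 h at 37C luciferase luminescence is measured with ONE-Glo.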

[11] = biological target: Androgen receptor (Homo sapiens) (UniProt P10275); assay: qHTS assay to identify small molecule agonists of the androgen receptor (AR) signaling pathway in the presence of an antagonist (AID 1259381; calls by dose curve; further: nearly all actives have a fitted effect of over 15% in size); details: MDA-kb2 MMTV-luciferase, AR agonist + nilutamide, 16 h; series mostly up to 92.4 µM
Outline: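 Agonist-mode confirmation screen: human MDA-kb2 cells stably expressing luciferase under an MMTV promoter bearing AR and GR response elements, co-treated with 3.0uM nilutamide (final). Luminescence measured after 16hr compound incubation.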

[12] = biological target: Estrogen receptor (Homo sapiens) (UniProt P03372); assay: qHTS assay to identify small molecule agonists of the estrogen receptor alpha (ER-alpha) signaling pathway in the presence of an antagonist (AID 1259383; calls by dose curve; further: top concentration of the series differs between compounds; nearly all actives have a fitted effect of over 15% in size); details: VM7Luc4E2 cells, ERE-luciferase, +ICI-182,780, 22 h; series mostly up to 92.4 µM
Outline: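 Agonist-mode confirmation in the presence of the ER antagonist ICI-182,780 at 10.0nM final. Breast-derived VM7Luc4E2 reporter cells were exposed to compounds for 22hr, and ERE-driven luciferase was quantified by luminescence.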

[13] = biological target: Thyrotropin receptor (Homo sapiens) (UniProt P16473); assay: qHTS assay to identify small molecule antagonists of the thyroid stimulating hormone receptor (TSHR) signaling pathway (AID 1259385; calls by dose curve; further: nearly all actives have a fitted effect of over 20% in size; further: potency means the concentration at half of the fitted maximal effect); details: TSHR-HEK293 cAMP HTRF, TSH-stimulated antagonist mode; series mostly up to 92.4 µM
Thyrotropin receptor (Homo sapiens), sequence (P16473 whole entry, looked up): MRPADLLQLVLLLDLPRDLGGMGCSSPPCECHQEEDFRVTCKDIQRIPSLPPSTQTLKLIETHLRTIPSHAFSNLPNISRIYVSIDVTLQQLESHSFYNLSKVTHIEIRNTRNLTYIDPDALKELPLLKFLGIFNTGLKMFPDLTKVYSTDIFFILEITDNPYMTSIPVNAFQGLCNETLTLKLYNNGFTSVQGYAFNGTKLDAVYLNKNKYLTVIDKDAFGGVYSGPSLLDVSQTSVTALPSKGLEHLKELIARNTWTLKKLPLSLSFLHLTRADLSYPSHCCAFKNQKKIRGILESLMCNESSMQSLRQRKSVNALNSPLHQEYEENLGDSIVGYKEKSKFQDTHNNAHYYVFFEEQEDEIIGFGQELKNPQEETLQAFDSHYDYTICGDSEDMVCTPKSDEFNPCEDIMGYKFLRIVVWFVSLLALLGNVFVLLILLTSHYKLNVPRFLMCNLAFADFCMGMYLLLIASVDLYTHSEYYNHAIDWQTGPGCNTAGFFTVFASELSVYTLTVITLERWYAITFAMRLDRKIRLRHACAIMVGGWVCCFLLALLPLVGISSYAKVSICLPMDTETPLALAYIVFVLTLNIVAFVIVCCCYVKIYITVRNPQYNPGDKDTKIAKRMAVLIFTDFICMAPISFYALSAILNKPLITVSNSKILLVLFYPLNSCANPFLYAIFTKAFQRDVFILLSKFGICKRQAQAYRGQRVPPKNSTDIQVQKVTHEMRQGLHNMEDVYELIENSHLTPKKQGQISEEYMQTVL
Outline: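 TSHR-HEK293 cells (800/well) plated 18 h, then compounds with Ro20-1724 and TSH at 1.5 ng/mL final, 30 min at room temperature. cAMP quantified by HTRF (cAMP-d2/anti-cAMP-cryptate, 1 h); 15 concentrations in triplicate.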

[14] = qHTS assay to identify small molecule antagonists of the androgen receptor (AR) signaling pathway using the MDA cell line in the presence of 0.5 nM R1881 - cell viability counter screen (AID 1259242); details: MDA-kb2 viability, CellTiter-Fluor protease fluorescence, 16 h; series mostly up to 92.4 µM; further: nearly all actives have a fitted effect of over 45% in size; further: potency means the concentration at half of the fitted maximal effect
Outline: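 Steps: plate MDA-kb2 cells, rest 5 hr at 37C without CO2; pin in compounds in DMSO; add R1881 to 0.5 nM final; incubate 16 hr; add CellTiter-Fluor, 30 min; read fluorescence.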

[15] = qHTS assay to identify small molecule agonists of the sonic hedgehog signaling (Shh) pathway - cell viability counter screen (AID 1259366); details: NIH/3T3 Gli1-Luc viability, CellTiter-Fluor, 24 h; series mostly up to 92.4 µM; further: nearly all actives have a fitted effect of over 50% in size; further: potency means the concentration at half of the fitted maximal effect
Outline: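 NIH/3T3-derived Gli1-Luc reporter cells, 2,000 per well, received compound after 4 h and were treated about 23 h at 37C. Viability measured in the same wells by CellTiter-Fluor fluorescence after 1 h.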

[16] = biological target: Estrogen receptor beta (Homo sapiens) (UniProt Q92731); assay: qHTS assay to identify small molecule agonists of the estrogen receptor beta (ER-beta) signaling pathway (AID 1259377; active means well fitted activation curve with a large enough effect in the signal ratio in the repeat runs, not every such curve was filed as active; the % refers to the signal ratio); details: ER-beta-UAS-bla HEK293T, beta-lactamase FRET ratio, 16 h; series mostly up to 92.4 µM
Estrogen receptor beta (Homo sapiens), sequence (Q92731 whole entry, looked up): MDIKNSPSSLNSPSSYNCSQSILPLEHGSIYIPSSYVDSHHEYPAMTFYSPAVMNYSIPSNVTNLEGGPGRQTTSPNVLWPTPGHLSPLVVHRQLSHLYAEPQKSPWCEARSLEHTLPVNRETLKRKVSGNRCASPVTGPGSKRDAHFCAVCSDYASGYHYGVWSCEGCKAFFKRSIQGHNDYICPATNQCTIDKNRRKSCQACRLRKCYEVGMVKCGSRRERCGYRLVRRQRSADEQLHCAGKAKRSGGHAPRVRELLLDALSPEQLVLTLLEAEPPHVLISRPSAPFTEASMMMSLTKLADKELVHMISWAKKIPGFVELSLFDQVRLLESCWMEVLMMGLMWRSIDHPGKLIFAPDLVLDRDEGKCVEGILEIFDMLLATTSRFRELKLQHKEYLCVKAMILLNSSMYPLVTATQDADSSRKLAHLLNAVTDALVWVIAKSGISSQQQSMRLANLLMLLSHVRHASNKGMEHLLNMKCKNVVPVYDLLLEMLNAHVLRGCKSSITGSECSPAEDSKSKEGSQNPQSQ
Outline: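 ER-beta-UAS-bla HEK293T cells in medium with 2% charcoal-stripped FBS were exposed to compounds for 16 h at 37C. Beta-lactamase reporter activity was read as fluorescence after 2 h with LiveBLAzer B/G FRET substrate at room temperature.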

[17] = biological target: Estrogen receptor beta (Homo sapiens) (UniProt Q92731); assay: qHTS assay to identify small molecule antagonists of the estrogen receptor beta (ER-beta) signaling pathway (AID 1259378; active means well fitted inhibition curve with a large enough effect in the signal ratio in the repeat runs, not every such curve was filed as active; the % refers to the signal ratio; further: potency means the concentration at half of the fitted maximal effect); details: ER-beta-UAS-bla HEK293T, beta-lactamase FRET ratio, 16 h; series mostly up to 92.4 µM
Outline: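 ER-beta-UAS-bla HEK293T cells in 2% charcoal-stripped FBS medium treated with compound plus 1nM final 17-beta-estradiol for 16 hr at 37C. Beta-lactamase reporter read by FRET substrate fluorescence after 2 hours at room temperature.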

[18] = qHTS assay to identify small molecule phospholipidosis (PLD) inducers (AID 1259344; active means well fitted curve in the direction sought with a large enough effect; an effect the other way counts as inactive or inconclusive); details: HepG2 phospholipidosis, LipidTOX Red imaging, 24 h; series mostly up to 38.3 µM
Outline: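 Read-out is LipidTOX Red fluorescence (ex 595/em 615) imaged in HepG2 cells after 24 h compound exposure at 37 C, with Hoechst nuclear counterstain (ex 352/em 461) allowing per-cell normalisation.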

[19] = qHTS assay to identify small molecule antagonists of the sonic hedgehog signaling (Shh) pathway - cell viability counter screen (AID 1259367); details: NIH/3T3 Gli1-Luc viability, CellTiter-Fluor, 24 h; series mostly up to 42.5 µM; further: nearly all actives have a fitted effect of over 55% in size; further: potency means the concentration at half of the fitted maximal effect
Outline: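 Fluorescence read-out (CellTiter-Fluor, 1 hr at 37C) taken after 23 hr compound treatment of 3T3 Gli1-Luc cells stimulated with conditioned medium. Cells were seeded at 2,000 per well and pre-incubated 4 hr.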

SMILES	Potency [1]	Potency [2]	Potency [3]	Potency [4]	Potency [5]	Potency [6]	Potency [7]	outcome [8]	Potency [9]	Potency [10]	Potency [11]	Potency [12]	Potency [13]	Potency [14]	Potency [15]	Potency [16]	Potency [17]	Potency [18]	Potency [19]
COc1ccc(CN2CCN(C(c3ccc(F)cc3)c3ccc(F)cc3)CC2)c(OC)c1OC	inactive	inactive	inactive	29.8 µM (active)	26.6 µM (active)	11.9 µM (active)	10.6 µM (active)	inactive											
CCCCCCCCCCCC(=O)NCCCN(C)C	inactive	inactive	inactive	19.3 µM (active)		54.5 µM (active)		inactive	68.6 µM (active)	inactive	inactive	inactive	61.1 µM (active)						
CC(C)(C)c1ccc(C(=O)CCCN2CCC(OC(c3ccccc3)c3ccccc3)CC2)cc1	inactive	inactive	inactive	11.9 µM (active)	29.8 µM (active)		23.7 µM (active)	inactive					inactive	21.1 µM (active)	26.6 µM (active)	inactive	13.3 µM (active)		
Nc1cc(C(F)(F)F)ccc1S	inactive	inactive	inactive	13.3 µM (active)	inactive	21.1 µM (active)				inactive	inactive	inactive				inactive			
CC[C@@]1(O)C(=O)OCc2c1cc1n(c2=O)Cc2cc3c(CN(C)C)c(O)ccc3nc2-1	inactive	inactive	inactive	1.33 µM (active)		inactive	inactive	inactive		1.88 µM (active)		inactive	inactive					inactive	
N=C1N=C(N)c2ccccc21	inactive	inactive	inactive	8.63 µM (active)								inactive		inactive					
CCc1cc(Cc2cc(CC)c(N)c(CC)c2)cc(CC)c1N	inactive	inactive	inactive	30.6 µM (active)		27.3 µM (active)	48.6 µM (active)			54.5 µM (active)		inactive	inactive		inactive	inactive			inactive
CCCCCCCCS(=O)C(C)Cc1ccc2c(c1)OCO2 (centres undefined)	inactive		inactive	31.2 µM (active)	inactive			inactive			inactive	inactive		inactive		inactive			
O=C(OCC1CO1)C1CCCCC1C(=O)OCC1CO1 (centres undefined)	inactive	inactive	inactive		inactive		inactive		inactive		inactive		inactive		13.7 µM (active)				13.7 µM (active)
Oc1ccc2cc(SSc3ccc4cc(O)ccc4c3)ccc2c1	inactive	inactive	inactive	19.4 µM (active) and 21.7 µM (active)	61.2 µM (active) and 61.1 µM (active)		inactive	inactive					inactive	inactive					61.2 µM (active) and 48.6 µM (active)
N#CSc1ccc(N)c([N+](=O)[O-])c1	inactive	inactive	inactive	12.3 µM (active)	54.8 µM (active)			inactive			inactive	inactive	61.5 µM (active)		69 µM (active)		19.4 µM (active)		30.8 µM (active)
CN1CCN(CCC(=O)N2c3ccccc3Sc3ccc(C(F)(F)F)cc32)CC1	inactive	inactive	inactive	3.35 µM (active)	29.8 µM (active)	13.3 µM (active)	16.8 µM (active)	inactive		inactive	inactive	inactive					21.1 µM (active)		
CCN(CC)CCCC(C)Nc1c2ccc(Cl)cc2nc2ccc(OC)cc12 (centres undefined)			inactive	29.8 µM (active)	11.9 µM (active)	6.68 µM (active)													inactive
CCCCc1oc2ccc(NS(C)(=O)=O)cc2c1C(=O)c1ccc(OCCCN(CCCC)CCCC)cc1	inactive	inactive	inactive	2.98 µM (active)	21.1 µM (active)	11.9 µM (active)		inactive					29.8 µM (active)		21.1 µM (active)			inactive	26.6 µM (active)
